# From PMC7819943, “Rice protein-binding microarrays: a tool to detect cis-acting elements near promoter regions in rice”
# Whole data set: some 68,000 sequences, median “fluorescence intensity (a.u.)” near 9,100, cut for the highest 2% near 16,000. The sample as a whole holds a higher share of the highest values than the screen did.
# Molecular target: OsWRKY34 (Oryza sativa, UniProt Q0JBA9 1-250)
# Test: protein-binding microarray (RPBM); PBS, 2% BSA, 51.3 ng/ul salmon testes DNA, 50 uM zinc acetate, 200 nM TF, 25 C, 1 h; high values mean tight binding
# Settings: protein: recombinant; tags: N-terminal polyhistidine and DsRed monomer fusion (pET32a); label: CyDye5-dUTP incorporated in the synthesized complementary strand; 3' TTTTT single-stranded linker to array surface; dsDNA, one strand shown
# Method in brief: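 The binding signal is fluorescence intensity per array feature (arbitrary units). Readings came from an Axon 4000B scanner after a washed, 2% BSA-blocked, double-stranded custom Agilent array had been incubated for 1 h at 25 °C with 200 nM protein and 50 µM zinc acetate. The protein was a Ni–NTA-purified transcription factor fused N-terminally to polyhistidine and DsRed, expressed in E. coli BL21-CodonPlus.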
# Sequence of OsWRKY34 (Q0JBA9 entry or part of it): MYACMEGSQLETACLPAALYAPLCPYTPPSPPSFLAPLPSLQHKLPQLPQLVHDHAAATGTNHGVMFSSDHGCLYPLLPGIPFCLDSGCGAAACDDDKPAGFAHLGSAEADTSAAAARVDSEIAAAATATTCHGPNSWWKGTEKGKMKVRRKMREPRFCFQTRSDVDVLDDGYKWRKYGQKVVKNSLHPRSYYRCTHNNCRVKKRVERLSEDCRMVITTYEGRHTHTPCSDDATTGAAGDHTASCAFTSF
row,Sequence,binding signal
1,ATCAAAGTTGCTGGGGTTAATTTGGGTTCTTGGTTGTGAACGGAGTCACCTAGTGCAG,15600 fluorescence intensity (a.u.)
2,CCTCCTTTCCTAAATATTTGACGCCGTTGACTTTTTTAAACGGAGTCACCTAGTGCAG,13500 fluorescence intensity (a.u.)
3,CGTTTTTGCTCGGGTGGGCTGGGTTAGGGACTCATCTGCACGGAGTCACCTAGTGCAG,23800 fluorescence intensity (a.u.)
4,GTTTTTTTTTTTCCTTTCACTTCCTTCCTGGGCTTTATTTCGGAGTCACCTAGTGCAG,17300 fluorescence intensity (a.u.)
5,ATTTCTTACGTTGTTGCAGCTTTGTTTTTTTTGCTTATTTCGGAGTCACCTAGTGCAG,14900 fluorescence intensity (a.u.)
6,TCGGGGCGGGTCTGGGAGGGCTTGCGCTTGACACGGACGACGGAGTCACCTAGTGCAG,17200 fluorescence intensity (a.u.)
7,ATGGCAACGACCCAGTTCTGTCCGAGTAGGACTCCTTCCACGGAGTCACCTAGTGCAG,8310 fluorescence intensity (a.u.)
8,GCTGTTATTGGTTGCTCCTCGCGGTCTCCTTTTTTGGTGACGGAGTCACCTAGTGCAG,10800 fluorescence intensity (a.u.)
9,GACTTTTTATCCAACGTTTGACCATTCGTCTTATTCAAAACGGAGTCACCTAGTGCAG,10300 fluorescence intensity (a.u.)
10,ATTTAGGGAAATTATAACCATGCCACTCTGTCGTGTTTTCCGGAGTCACCTAGTGCAG,9180 fluorescence intensity (a.u.)
11,TAAGACGAATGGTCAAACATGTAAGAAAAAGTCAACGGTACGGAGTCACCTAGTGCAG,12900 fluorescence intensity (a.u.)
12,GGTGCGTGTTCGGGATGGGGTTCGGGTTCAATTTCAGGTTCGGAGTCACCTAGTGCAG,16700 fluorescence intensity (a.u.)
13,AATAATAAGAACGGTCAAACATATGCTAAAAAGTCAACGGCGGAGTCACCTAGTGCAG,11500 fluorescence intensity (a.u.)
14,GCATCTCCACAGTCCACACTGTGCGCGCCATTCTTATCCTCGGAGTCACCTAGTGCAG,14100 fluorescence intensity (a.u.)
15,TCGGTTTTTACTGCTTCCATCAGACGTCGGTCTGTTTTCGCGGAGTCACCTAGTGCAG,9470 fluorescence intensity (a.u.)
16,TGTTGTTGTGGTGGTGGTGGTGGTGGTAGTGCGTGAGTGACGGAGTCACCTAGTGCAG,21200 fluorescence intensity (a.u.)
17,GATGATGATGATTTTGGTAGGAGATATGGATCGTGTTGGTCGGAGTCACCTAGTGCAG,11300 fluorescence intensity (a.u.)
18,ATCCATTTCCAGCTTCGTCTTCATCTTGGCTTGGCGCGCTCGGAGTCACCTAGTGCAG,17800 fluorescence intensity (a.u.)
19,GGTGTGTGCTGGCTATTTGTCAAAGATTATGTGGGTTTTTCGGAGTCACCTAGTGCAG,10400 fluorescence intensity (a.u.)
20,AACATATAAACTCAAATCTCCAATTGTTTCCGCTACAAATCGGAGTCACCTAGTGCAG,8100 fluorescence intensity (a.u.)
21,TACTCCCTCTGTTTTTTAATAGATGACGCCGTTGACTTTTCGGAGTCACCTAGTGCAG,17100 fluorescence intensity (a.u.)
22,ATCCCAATCCATGATCCAGCCATTCATCATCTGCATATATCGGAGTCACCTAGTGCAG,9790 fluorescence intensity (a.u.)
23,TCTACCCGCCTTCCTTTTAGTCCCCGCGTCTCCACAAAATCGGAGTCACCTAGTGCAG,10100 fluorescence intensity (a.u.)
24,CCCCATCCATTGCAACGGCAACATACACACACCACCACCACGGAGTCACCTAGTGCAG,8350 fluorescence intensity (a.u.)
25,TCGTTATACCTGGTTTTTTTGGTTGAGGGATGTTATTCGACGGAGTCACCTAGTGCAG,12500 fluorescence intensity (a.u.)
26,ATATTCTCATTTTCAGTCTGTTGCACTAATTTTGCTATTTCGGAGTCACCTAGTGCAG,12800 fluorescence intensity (a.u.)
27,AGGTCAACAACCAGTGTCAAGATCTGACCATGCAATTAGCCGGAGTCACCTAGTGCAG,17600 fluorescence intensity (a.u.)
28,GGTCTGGTTTTATCGGTTTATATGTGTGTGTTTTTTTTGTCGGAGTCACCTAGTGCAG,33500 fluorescence intensity (a.u.)

row,Sequence,binding signal
1,CCACCGGCGGGCCCCACCATCTTGACTCCTCTCTGTGATCCGGAGTCACCTAGTGCAG,8610 fluorescence intensity (a.u.)
2,TTTGTTCTCTTTTATATGTAACACTTGCATATTTACCTTCCGGAGTCACCTAGTGCAG,8980 fluorescence intensity (a.u.)
3,GCCGGAGTCCATCGCCCTACATTGCCCACCAACCGCACGCCGGAGTCACCTAGTGCAG,10200 fluorescence intensity (a.u.)
4,GTTGTCGGTGTGTGGGTGGTGATATATTTTTTTAACTGGTCGGAGTCACCTAGTGCAG,9020 fluorescence intensity (a.u.)
5,GCGGAGGCAGGGAGGGTTTTGGAATTTTCGGCCGCCGTTGCGGAGTCACCTAGTGCAG,10100 fluorescence intensity (a.u.)
6,TAATTTTACTCGATACTCTATGTACCCCTGAAATTTCGCTCGGAGTCACCTAGTGCAG,9560 fluorescence intensity (a.u.)
7,GGTGTGGGGCCCACCTGCAGCCTCACATCGGCACCAGCTGCGGAGTCACCTAGTGCAG,18600 fluorescence intensity (a.u.)
8,ATACATGACGCCGTTGATTTTTTAATCAACGTTTGACCATCGGAGTCACCTAGTGCAG,8210 fluorescence intensity (a.u.)
9,ATGAGTTCCCAACCGCCACTTACATTAAGTACCACACTCCCGGAGTCACCTAGTGCAG,8660 fluorescence intensity (a.u.)
10,GAATCATGAGTTGGTTGGGTTGGCATTAAACTGTTTTGAGCGGAGTCACCTAGTGCAG,12100 fluorescence intensity (a.u.)
11,TGGCGAGGAGGTGGTGGTGGTTGTGGTGGGTGCGGCCATGCGGAGTCACCTAGTGCAG,12100 fluorescence intensity (a.u.)
12,ACACGCCCGCCCGCCGCCTCCACCGTCTCCGCTCGCCGCGCGGAGTCACCTAGTGCAG,10500 fluorescence intensity (a.u.)
13,GATTTGGTGGGTTATAATTTTATAGTAAGAGGGGATTTTACGGAGTCACCTAGTGCAG,16100 fluorescence intensity (a.u.)
14,AAGGTGGGGTCATCATAAATATTTTTTAAGTGAAAATTTTCGGAGTCACCTAGTGCAG,9840 fluorescence intensity (a.u.)
15,AAAATAACTTACGGGGTGGAATGTCAAACTTCAAGTGACTCGGAGTCACCTAGTGCAG,8470 fluorescence intensity (a.u.)
16,TTTCCAACCTGATCGGGTGCTGCCTTTTCATTCTTCCCTCCGGAGTCACCTAGTGCAG,8430 fluorescence intensity (a.u.)
17,TGGGATGTATTTGAGTTGTGATGCATTTCTTTTAGGATTTCGGAGTCACCTAGTGCAG,8310 fluorescence intensity (a.u.)
18,GAGCATTGGGTTGGGCCTTCCTTTCTTGTATTCGGCTTCTCGGAGTCACCTAGTGCAG,16500 fluorescence intensity (a.u.)
19,TTCGTTTTGACTTTTTTCTTAGTAAAACTTTTATGTTTGACGGAGTCACCTAGTGCAG,11600 fluorescence intensity (a.u.)
20,TCCATCCCGGCCCGGCACTGCACACACGCGCGTAGTACCACGGAGTCACCTAGTGCAG,8130 fluorescence intensity (a.u.)
21,CATCCATCGTATCCACCGCCGTCGCCTTCCATCCTCCCCGCGGAGTCACCTAGTGCAG,8040 fluorescence intensity (a.u.)
22,GGTCGTCGTCTTTGCATTGTCTCCTTGTCCGGTACGTTGGCGGAGTCACCTAGTGCAG,9400 fluorescence intensity (a.u.)
23,CCGGTGGGGTGGGGAATTCGGCGGAGGAAGACGACGACGACGGAGTCACCTAGTGCAG,9250 fluorescence intensity (a.u.)
24,GTGGGCAGCGGCGGCGGCCGGTGGGAGGAGGGGAAGCATGCGGAGTCACCTAGTGCAG,8380 fluorescence intensity (a.u.)
25,ACCATTATTCTGTTGTCAACTGCATGCCGCAACAAACTGACGGAGTCACCTAGTGCAG,8420 fluorescence intensity (a.u.)
26,CGATGACAAGTTGACGCACCTTGGGTGTACTTTTTCCTTCCGGAGTCACCTAGTGCAG,8280 fluorescence intensity (a.u.)
27,ATCTTGGGAAGGCCGTTACTCACTCTAGACTTTACTCCTCCGGAGTCACCTAGTGCAG,8270 fluorescence intensity (a.u.)
